For ten compounds, growth inhibition results are on record in PubChem BioAssay (NCI).

The panel holds about 79,000 compounds, 15% with a hit somewhere; the sample as a whole holds those more often. Values without a mark were called inactive. Activity calls are given as the source filed them. Rule as the data show it: active = growth inhibition above about 70%; inactive = the rest.

Test [1] can be described thus: NCI Yeast Anticancer Drug Screen. Data for the rad50 strain (AID 155).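 Also: 0% = growth of vehicle-only cultures of the same strain.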 Conditions: S. cerevisiae rad50 strain growth inhibition, stronger effect = higher value. The procedure, abridged: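 Yeast carrying a defined DNA repair defect were exposed to test compounds, and growth was compared with vehicle-treated controls to give percent inhibition.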
Test [2] in a line: NCI Yeast Anticancer Drug Screen. Data for the mec2-1 strain (AID 157). Conditions: S. cerevisiae mec2-1 strain, stronger effect = higher value. The method in brief:
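Readout is yeast growth inhibition, normalised to vehicle-treated controls, in the mec2-1 strain exposed to compound.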

Test [3] is described as follows: NCI Yeast Anticancer Drug Screen. Data for the sgs1 mgt1 strain (AID 161).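 Also: 0% = growth of cultures given vehicle only.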 Conditions: S. cerevisiae sgs1 mgt1 strain, stronger effect = higher value. The procedure, abridged:
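Yeast cells carrying a defined DNA-repair defect were exposed to test compounds. Growth inhibition was measured relative to vehicle-treated controls.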

Test [4] can be described thus: NCI Yeast Anticancer Drug Screen. Data for the cln2 rad14 strain (AID 165).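 Also: 0% = growth equal to vehicle treated cultures.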 Conditions: S. cerevisiae cln2 rad14 strain, stronger effect = higher value. The procedure, abridged: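 Relative to vehicle controls, growth inhibition of compound-treated cln2 rad14 yeast was recorded.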
Test [5] in a line: NCI Yeast Anticancer Drug Screen. Data for the bub3 strain (AID 167). Conditions: S. cerevisiae bub3 mutant strain, stronger effect = higher value. The procedure, abridged:
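Compounds were applied to a genetically altered yeast strain carrying a cell-cycle control defect. Growth inhibition was scored against vehicle-treated controls.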

Test [6] can be described thus: NCI Yeast Anticancer Drug Screen. Data for the mlh1 rad18 strain (AID 175). Conditions: S. cerevisiae mlh1 rad18 strain growth inhibition, stronger effect = higher value. The procedure, abridged:
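Test agents were incubated with a yeast strain of defined genotype (DNA damage repair defect). Inhibition of growth was derived by comparison with vehicle-exposed cultures.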

The mark [7] stands for this setting: at 5.0 µM (retest, dose inferred, filed as 0.5).
[8] abbreviates: at 50.0 µM (retest, dose inferred, filed as 5.0).

`COc1ccc2c(c1)CCc1c-2ccc(C)c1CCC(=O)O`: the growth inhibition is 5% in test [1] (setting [7]); 99% (active) in test [1] (setting [8]); 72.2% (active) in test [1] (at 50.0 µM); 21% in test [2] (setting [7]); 100% (active) in test [2] (setting [8]); 63.8% in test [2] (at 50.0 µM). In addition, the growth inhibition in test [3] (setting [7]) was 19%; in test [3] (setting [8]), 99% (active); in test [3] (at 50.0 µM) it was 63.9%; in test [4] (setting [7]) it was -3%; in test [4] (setting [8]), 99% (active); in test [4] (at 50.0 µM), 74.2% (active). The growth inhibition in test [5] (setting [7]) is 10%; in test [5] (setting [8]), 99% (active); in test [5] (at 50.0 µM), 60.2%; in test [6] (setting [7]), 22%; in test [6] (setting [8]) it was 100% (active); in test [6] (at 50.0 µM) it was 90% (active).

Consider `CCC1OC(OC)C=CC1=O` (stereo not given), for which the growth inhibition in test [1] (setting [7]) is -1%; in test [1] (setting [8]), -8%; in test [1] (at 50.0 µM) it was 90% (active); in test [2] (setting [7]), -10%; in test [2] (setting [8]) it was -25%; in test [2] (at 50.0 µM), 94% (active). Also, the growth inhibition in test [3] (setting [7]) was -14%; in test [3] (setting [8]) it was -19%; in test [3] (at 50.0 µM), 90.2% (active); in test [4] (setting [7]) it was 18%; in test [4] (setting [8]), 15%; in test [4] (at 50.0 µM), 90.5% (active). For the same compound, the growth inhibition in test [5] (setting [7]) was -6%; in test [5] (setting [8]), -15%; in test [5] (at 50.0 µM) it was 90.3% (active); in test [6] (setting [7]), -16%; in test [6] (setting [8]) it was -30%; in test [6] (at 50.0 µM) it was 91.8% (active).

Regarding `Cc1ccc(-n2cc(-c3ccc(Cl)cc3)c3c(N)ncnc32)cc1`, the growth inhibition is 37% in test [1] (setting [7]); 95% (active) in test [1] (setting [8]); 97.1% (active) in test [1] (at 50.0 µM); 15% in test [2] (setting [7]); 97% (active) in test [2] (setting [8]); 94.8% (active) in test [2] (at 50.0 µM). For the same compound, the growth inhibition is 60% in test [3] (setting [7]); 94% (active) in test [3] (setting [8]); 98.3% (active) in test [3] (at 50.0 µM); -3% in test [4] (setting [7]); 96% (active) in test [4] (setting [8]); 88.3% (active) in test [4] (at 50.0 µM). Also, the growth inhibition in test [5] (setting [7]) was 14%; in test [5] (setting [8]) it was 97% (active); in test [5] (at 50.0 µM) it was 92% (active); in test [6] (setting [7]), 30%; in test [6] (setting [8]), 95% (active); in test [6] (at 50.0 µM), 96.8% (active).

Turning to `CN(C)c1ccc(/C=C(\C#N)c2c(F)cccc2F)cc1`, the growth inhibition was 4% in test [1] (setting [7]); -2% in test [1] (setting [8]); 6.05% in test [1] (at 50.0 µM); 3% in test [2] (setting [7]); 2% in test [2] (setting [8]); -10.8% in test [2] (at 50.0 µM). Moreover, the growth inhibition in test [3] (setting [7]) is 4%; in test [3] (setting [8]) it was 1%; in test [3] (at 50.0 µM), 17.9%; in test [4] (setting [7]) it was 3%; in test [4] (setting [8]), -3%; in test [4] (at 50.0 µM), 41.8%. Further, the growth inhibition in test [5] (setting [7]) is 3%; in test [5] (setting [8]), -2%; in test [5] (at 50.0 µM) it was 13.3%; in test [6] (setting [7]), 1%; in test [6] (setting [8]) it was -1%; in test [6] (at 50.0 µM), 0.45%.

In the case of `O=C1C=CC(=O)c2c1oc1ccccc21`, the growth inhibition is 14% in test [1] (setting [7]); 98% (active) in test [1] (setting [8]); 60.7% in test [1] (at 50.0 µM); 6% in test [2] (setting [7]); 99% (active) in test [2] (setting [8]); 19% in test [2] (at 50.0 µM). The growth inhibition in test [3] (setting [7]) is 13%; in test [3] (setting [8]), 99% (active); in test [3] (at 50.0 µM), 16.2%; in test [4] (setting [7]) it was 13%; in test [4] (setting [8]) it was 79% (active); in test [4] (at 50.0 µM) it was 48.5%. For the same compound, the growth inhibition in test [5] (setting [7]) was 30%; in test [5] (setting [8]) it was 98% (active); in test [5] (at 50.0 µM), 36%; in test [6] (setting [7]), 23%; in test [6] (setting [8]) it was 98% (active); in test [6] (at 50.0 µM), 57.8%.

As to `CCCCCCCCCCCCCCOC(=O)C(N)Cc1ccc(O)cc1` (stereo not given), the growth inhibition in test [1] (setting [7]) was 7%; in test [1] (setting [8]), 97% (active); in test [1] (at 50.0 µM), 98.6% (active); in test [2] (setting [7]), 1%; in test [2] (setting [8]), 98% (active); in test [2] (at 50.0 µM) it was 99.2% (active). Also, the growth inhibition is 4% in test [3] (setting [7]); 98% (active) in test [3] (setting [8]); 97.9% (active) in test [3] (at 50.0 µM); 1% in test [4] (setting [7]); 94% (active) in test [4] (setting [8]); 95.1% (active) in test [4] (at 50.0 µM). The growth inhibition in test [5] (setting [7]) is 3%; in test [5] (setting [8]), 98% (active); in test [5] (at 50.0 µM) it was 98.5% (active); in test [6] (setting [7]) it was 7%; in test [6] (setting [8]), 97% (active); in test [6] (at 50.0 µM), 98.8% (active).

For the compound `Nc1cc2c(c[n+](CCCCCCCCCC[n+]3cc4c5ccccc5c(N)cc4c4ccccc43)c3ccccc23)c2ccccc12`, the growth inhibition in test [1] (setting [7]) is 20%; in test [1] (setting [8]), 94% (active); in test [1] (at 50.0 µM), 88% (active); in test [2] (setting [7]), 36%; in test [2] (setting [8]) it was 96% (active); in test [2] (at 50.0 µM) it was 91.8% (active). Moreover, the growth inhibition is 56% in test [3] (setting [7]); 95% (active) in test [3] (setting [8]); 85% (active) in test [3] (at 50.0 µM); 16% in test [4] (setting [7]); 92% (active) in test [4] (setting [8]); 87.8% (active) in test [4] (at 50.0 µM). Further, the growth inhibition in test [5] (setting [7]) was 58%; in test [5] (setting [8]), 95% (active); in test [5] (at 50.0 µM) it was 81% (active); in test [6] (setting [7]) it was 63%; in test [6] (setting [8]) it was 95% (active); in test [6] (at 50.0 µM) it was 83.6% (active).

Take `CC1CC[N-]CC1.CC1CC[N-]CC1.CC1CC[N-]CC1.CC1CC[N-]CC1.CS(C)=O.CS(C)=O.[Cl-].[Cl-].[Cl-].[Cl-].[Pt+4].[Rh+3]`: the growth inhibition in test [1] (setting [7]) was 65%; in test [1] (setting [8]), 96% (active); in test [1] (at 50.0 µM), 95.5% (active); in test [2] (setting [7]), 58%; in test [2] (setting [8]), 98% (active); in test [2] (at 50.0 µM), 96.8% (active). Also, the growth inhibition in test [3] (setting [7]) is 66%; in test [3] (setting [8]), 98% (active); in test [3] (at 50.0 µM), 96.3% (active); in test [4] (setting [7]) it was 44%; in test [4] (setting [8]), 97% (active); in test [4] (at 50.0 µM), 89.3% (active). The growth inhibition in test [5] (setting [7]) was 52%; in test [5] (setting [8]), 96% (active); in test [5] (at 50.0 µM), 97.9% (active); in test [6] (setting [7]), 69%; in test [6] (setting [8]), 97% (active); in test [6] (at 50.0 µM), 97% (active).

For the compound `CCCN(CCC)C(=S)N/N=C(/C)c1ccccc1O`, the growth inhibition in test [1] (setting [7]) was -8%; in test [1] (setting [8]) it was 98% (active); in test [1] (at 50.0 µM), 77.8% (active); in test [2] (setting [7]), -29%; in test [2] (setting [8]) it was 98% (active); in test [2] (at 50.0 µM), 85.7% (active). Also, the growth inhibition in test [3] (setting [7]) is -29%; in test [3] (setting [8]), 97% (active); in test [3] (at 50.0 µM), 87.2% (active); in test [4] (setting [7]), -26%; in test [4] (setting [8]), 97% (active); in test [4] (at 50.0 µM), 86.8% (active). The growth inhibition in test [5] (setting [7]) was -58%; in test [5] (setting [8]), 98% (active); in test [5] (at 50.0 µM), 89% (active); in test [6] (setting [7]) it was -23%; in test [6] (setting [8]), 98% (active); in test [6] (at 50.0 µM), 90.8% (active).

Regarding `CC(=O)Nc1ccc2c(c1)[nH]c(=O)c1cc(Cl)ccc12`, the growth inhibition is 60% in test [1] (setting [7]); 96% (active) in test [1] (setting [8]); 82.8% (active) in test [1] (at 50.0 µM); 18% in test [2] (setting [7]); 63% in test [2] (setting [8]); -1.45% in test [2] (at 50.0 µM). Also, the growth inhibition is 12% in test [3] (setting [7]); 72% (active) in test [3] (setting [8]); 7.25% in test [3] (at 50.0 µM); -20% in test [4] (setting [7]); 76% (active) in test [4] (setting [8]); 0.95% in test [4] (at 50.0 µM). Besides, the growth inhibition in test [5] (setting [7]) was 4%; in test [5] (setting [8]), 7%; in test [5] (at 50.0 µM) it was -7.95%; in test [6] (setting [7]) it was 29%; in test [6] (setting [8]), 91% (active); in test [6] (at 50.0 µM), 35.5%.
